Source: PubChem BioAssay (National Center for Advancing Translational Sciences (NCATS))
Hits are enriched below; roughly 0.59% of the tested compounds scored in any of these assays.
LDHA block: inhibitors of human lactate dehydrogenase A; purified LDHA, NADH/diaphorase-resazurin fluorescence; active compounds read low; activity change, % (values are at about 110 or 230 µM); 480,000 compounds, 0.15% hits; AID 1347041; in the data active means activity change below about -30%; inconclusive means mostly about -25% to -30%
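Human LDH5 (2 nM) was incubated with 0.06 mM NADH and 0.2 mM pyruvate for 5 min at room temperature in Tris pH 7.4. Remaining NADH was coupled through diaphorase/resazurin, and resorufin fluorescence was read at 0 and 20 min.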
PTHR1 agonist: PTHR1 (human) receptor agonism. Q03431. HEK293 GP2 PTHR1 cells, GloSensor cAMP luminescence, 1 h. Potency, µM (titrated, usually from 115 µM), most hits filed as activators. 410,000 compounds, 0.075% hits; further: nearly all actives have a fitted effect of over 55% in size
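HEK-293-derived GP2 cells expressing PTHR1 and a GloSensor cAMP reporter, 3,000/well, plated overnight, given luciferin plus IBMX (each 0.5 mM as added) for 1 h at 37 °C, then compound for 1 h at 37 °C. Luminescence was read after 15 min at room temperature.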
Vif-APOBEC3F blk: Vif-A3F binding inhibition. HeLa A3F-eYFP + Vif (tagged APOBEC3F with the HIV-1 protein that degrades it), YFP fluorescence increase. Potency, µM (highest dose often 46.1 µM). 390,000 compounds, 0.2% hits. AID 602313; further: nearly all actives have a fitted effect of over 65% in size
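HeLa cells stably expressing A3F-eYFP plus Vif, plated and incubated overnight at 37 deg C, then exposed to compounds overnight at 37 deg C. Blocked degradation read as raised yellow fluorescence (Ex 488/Em 500-530).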
PINK1 modulator: PINK1 expression modulation; PINK1 immunofluorescence, high-content cytometry, 24 h; Potency, µM (highest dose often 76.6 µM), actives largely listed as activators; 410,000 compounds, 0.2% hits; AID 624263; active means well fitted activation curve with a large enough effect; inconclusive means small, poorly fitted or top-dose-only effect; cell line not stated here; further: nearly all actives have a fitted effect of over 65% in size
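PINK1 protein level read as immunofluorescence by microplate cytometer in a fixed, stained stable cell line after 24 h exposure to five compound concentrations, with CCCP as control.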
mIDH1 inhibitor: blocks human mutant IDH1 R132H enzyme; Potency, µM (doses to about 76.6 µM), most hits filed as inhibitors; IDH1-R132H enzyme, NADPH consumption, diaphorase/resazurin fluorescence; 390,000 compounds, 0.093% hits; O75874; AID 602179; further: nearly all actives have a fitted effect of over 65% in size
Target sequence (O75874 whole entry R132H, stated change not applied): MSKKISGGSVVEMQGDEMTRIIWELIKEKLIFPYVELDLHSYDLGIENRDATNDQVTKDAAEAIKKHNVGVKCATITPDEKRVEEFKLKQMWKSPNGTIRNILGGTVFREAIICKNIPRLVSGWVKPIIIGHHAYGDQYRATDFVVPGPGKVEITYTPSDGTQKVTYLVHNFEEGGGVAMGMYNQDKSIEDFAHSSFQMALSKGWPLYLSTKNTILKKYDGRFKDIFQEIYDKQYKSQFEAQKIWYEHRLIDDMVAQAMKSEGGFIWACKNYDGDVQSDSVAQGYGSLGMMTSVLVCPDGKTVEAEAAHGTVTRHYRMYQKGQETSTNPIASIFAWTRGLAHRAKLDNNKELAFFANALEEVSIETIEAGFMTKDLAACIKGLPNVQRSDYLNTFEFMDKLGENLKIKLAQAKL
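IDH1-R132H (0.5 ug/mL) preincubated 30 min with compound, then NADPH (0.016 mM) and alpha-KG (2 mM) added; 80 min at RT, pH 7.5. Remaining NADPH coupled via diaphorase/resazurin to fluorescence (540/590 nm); concentration-response curves normalized to no-enzyme control.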
Vif-APOBEC3G blk: blocks the Vif interaction with human APOBEC3G; HeLa A3G-eYFP + Vif (tagged APOBEC3G with the HIV-1 protein that degrades it), YFP fluorescence, overnight; Potency, µM (titrated, usually from 46.1 µM), usual class: inhibitors; 410,000 compounds, 0.076% hits; further: nearly all actives have a fitted effect of over 60% in size
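HeLa cells stably expressing Vif and C-terminally eYFP-tagged A3G, seeded overnight at 37 deg C, then exposed to compound by pintool overnight at 37 deg C. Rise in yellow fluorescence (Ex 488/Em 500-530, Acumen) marks blocked Vif-driven A3G degradation.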
IDH1 autofl: counter-screen for mutant IDH1 inhibitors: fluorescence interference. 750 tested, under 10 active. inhibition of signal, % at 51.2 µM. shares compounds with mIDH1 inhibitor. AID 623980. Resorufin detection reagent fluorescence interference, cell-free
WT IDH1 inh: selectivity of mutant IDH1 inhibitors: human wild-type IDH1. AID 623995. 750 compounds, 9% hits. WT IDH1 enzyme, NADPH diaphorase/resazurin fluorescence. shares compounds with mIDH1 inhibitor. Potency, µM (highest dose often 115 µM), hits mostly inhibitors; further: nearly all actives have a fitted effect of over 55% in size
Target sequence (O75874 whole entry, looked up): as the sequence (O75874 whole entry R132H, stated change not applied) above, with H132R counted along it
mIDH1 confirm: mutant IDH1 (human) inhibition, confirmed; shares compounds with mIDH1 inhibitor; IDH1 R132H enzyme, NADPH diaphorase/resazurin fluorescence; Potency, µM (titrated, usually from 76.6 µM), most hits filed as inhibitors; 750 compounds, 83% hits; AID 624002; further: nearly all actives have a fitted effect of over 50% in size
Numbers stand for hits; - = inactive; ? = inconclusive; . = not tested or not shown. Unless noted, the call rests on the fitted dose curve; in most records, active means well fitted curve in the direction sought with a large enough effect; inconclusive means small, poorly fitted or top-dose-only effect, or another doubt; inactive means no such curve, though single readings can be large; an effect the other way counts as inactive or inconclusive.

SMILES | LDHA block | PTHR1 agonist | Vif-APOBEC3F blk | PINK1 modulator | mIDH1 inhibitor | Vif-APOBEC3G blk | IDH1 autofl | WT IDH1 inh | mIDH1 confirm
COCCCn1c(SCC(=O)OC2CCCCC2)nnc1-c1ccco1 | - | - | - | - | - | - | . | . | .
CC(Oc1cccc(Cl)c1)C(=O)NCCc1ccccn1 (stereo not drawn) | - | . | . | . | . | . | . | . | .
Cc1ccc(N(C(=O)c2sc(C)nc2C)C(C(=O)NCc2ccco2)c2ccccc2)cc1 (stereo not drawn) | - | - | - | . | ? | - | - | - | 35.5µM
O=C(O)c1ccccc1NS(=O)(=O)c1ccc(N/N=C/c2cccc(O)c2O)c([N+](=O)[O-])c1 | - | - | - | - | 41µM | - | - | ? | 14µM
Cc1ccc(C2c3c(-c4ccccc4O)n[nH]c3C(=O)N2Cc2ccncc2)cc1 (stereo not drawn) | - | - | - | - | ? | - | - | - | 35.5µM
Cc1ccc(NC(=O)COC(=O)CNC(=O)C2CCCCC2)cc1S(=O)(=O)N(C)C | - | - | - | - | - | - | . | . | .
COc1ccc(C2c3c(-c4c(C)cc(C)cc4O)n[nH]c3C(=O)N2Cc2ccco2)cc1 (stereo not drawn) | - | - | . | - | . | . | . | . | .
COc1ccc(C2=Nn3c(nnc3-c3ccccc3OC)SC2)cc1OCC1CC1 | - | - | - | - | . | - | - | - | 44.7µM
COc1cc(-c2cc(C(=O)Nc3ccc(S(N)(=O)=O)cc3)c3ccccc3n2)cc(OC)c1OC | - | - | - | ? | ? | - | - | - | ?
Cc1ccc(C)c(S(=O)(=O)N=Nc2c(O)[nH]c3ccccc23)c1 | - | - | - | - | ? | - | . | . | .
Cc1cccc(-n2c(SCC(=O)Nc3ccccc3Cl)nc3n[nH]c(C)c3c2=N)c1 | - | - | - | - | ? | - | - | - | 25.1µM
COC(=O)[C@@]12CCCCN1[C@H](c1ccc(-c3ccc(F)cc3)c(OC)c1)[C@H]1C(=O)N(C)C(=O)[C@H]12 | - | - | - | - | - | - | . | . | .
Cc1cccc2c(C(=O)NCc3ccco3)cc(-c3cccnc3)nc12 | - | . | . | . | . | . | . | . | .
COc1cccc(Nc2nc(-c3ccc4c(c3)CCC(=O)N4)cs2)c1 | - | . | . | . | . | . | . | . | .
CN1CCN(Cc2cc(=O)oc3cc(O)c(Cl)cc23)CC1 | - | . | . | . | . | . | . | . | .
CC(=O)Oc1ccc(C(=O)Nc2cccc(C(=O)c3ccc(C)c(C)c3)c2)cc1 | - | - | - | - | ? | - | - | - | 10µM
COc1ccc(-n2c(-c3ccc(Cl)cc3Cl)n[nH]c2=S)c(OC)c1 | - | - | - | - | 46.5µM | - | - | - | -
CC(C)N(Cc1ccccc1)C(=O)COC(=O)c1cccc(Cl)c1Cl | - | . | . | . | . | . | . | . | .
Cc1cc(C)cc(N(C(=O)Cc2cccs2)C(C(=O)NC2CCCCC2)c2ccccn2)c1 (stereo not drawn) | - | - | - | . | ? | - | - | - | 14µM
N=c1c(S(=O)(=O)c2ccc(Cl)cc2)cc2c(=O)n3ccccc3nc2n1CC1CCCO1 (stereo not drawn) | - | - | - | ? | - | - | . | . | .
Cc1ccc2c(c1)c1ncnc(N3CCOCC3)c1n2C | - | - | - | - | - | - | . | . | .
O=C(NC1CCCCC1)C(c1cccs1)N(C(=O)C(F)(F)F)c1ccccc1 (stereo not drawn) | - | - | - | . | ? | - | - | - | 20µM
COc1cccc(Nc2ncc3nc(-c4ccc(F)cc4)c(=O)n(C[C@H]4CCCO4)c3n2)c1 | . | . | . | - | . | . | . | . | .
N#CC1=C(N)C2=CCCC[C@H]2[C@H](c2cccc(F)c2)C1(C#N)C#N | - | - | - | - | 46µM | ? | - | - | 45µM
CCOC(=O)N1CCN(Cc2nc(N)nc(Nc3ccc(Oc4ccccc4)cc3)n2)CC1 | - | - | - | - | 52.1µM | - | - | - | ?
